Among all 5,500 compounds or so, about 2,000 (36%) were called active. Another 18% or so got no clear call; they are omitted. No stated cut-off is given here; in the data, active means normalized growth mostly below about 0.91 (no sharp cut-off); inconclusive means no clear call, values can overlap the other calls; inactive means mostly above about 0.92. The list shows a part of the results.
Assay: chemical genetic growth profiling, strain panel (AID 1159580);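 further: tested at 20 µM; growth read once vehicle control cultures reached saturation at 30 °C; 1 = growth at the plate median or of vehicle wells; lower values mean less growth of the strain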
Details: growth OD

Measured: normalized growth

O=C(O)c1ccccc1OP(=O)(O)O
inactive: S. cerevisiae deletion strains, locus YJR066W, strain TOR1, active compounds read low 0.875 | S. cerevisiae deletion strains, locus YKL009W, strain mrt4, active compounds read low 0.997 | S. cerevisiae deletion strains, locus YKL068W, active compounds read low 0.988 | S. cerevisiae deletion strains, locus YKL085W, strain MDH1 (second series), active compounds read low 0.986 | S. cerevisiae deletion strains, locus YKL085W, strain MDH1, active compounds read low 0.986 | S. cerevisiae deletion strains, locus YKL160W, strain elf1, active compounds read low 0.981 | S. cerevisiae deletion strains, locus YKL190W, strain CNB1, active compounds read low 1 | S. cerevisiae deletion strains, locus YKR001C, strain vps1, active compounds read low 0.984 | S. cerevisiae deletion strains, locus YKR026C, strain gcn3, active compounds read low 1.01 | S. cerevisiae deletion strains, locus YKR091W, strain srl3, active compounds read low 1 | S. cerevisiae deletion strains, locus YLL001W, strain dnm1, active compounds read low 1.03 | S. cerevisiae deletion strains, locus YLL026W, active compounds read low 1 | S. cerevisiae deletion strains, locus YLL041C, strain sdh2, active compounds read low 0.992 | S. cerevisiae deletion strains, locus YLR027C, strain aat2, active compounds read low 1 | S. cerevisiae deletion strains, locus YLR039C, strain RIC1, active compounds read low 1.01 | S. cerevisiae deletion strains, locus YLR058C, strain SHM2, active compounds read low 1.02 | S. cerevisiae deletion strains, locus YLR102C, strain apc9, active compounds read low 0.992 | S. cerevisiae deletion strains, locus YLR113W, strain HOG1, active compounds read low 0.967 | S. cerevisiae deletion strains, locus YLR221C, strain rsa3, active compounds read low 0.995 | S. cerevisiae deletion strains, locus YLR258W, strain gsy2, active compounds read low 1.02 | S. cerevisiae deletion strains, locus YLR262C, strain YPT6 (second series), active compounds read low 0.995 | S. cerevisiae deletion strains, locus YLR262C, strain YPT6, active compounds read low 1.05 | S. cerevisiae deletion strains, locus YLR268W, strain sec22, active compounds read low 1.01 | S. cerevisiae deletion strains, locus YLR320W, strain mms22, active compounds read low 1.02 | S. cerevisiae deletion strains, locus YLR330W, strain CHS5, active compounds read low 1.01 | S. cerevisiae deletion strains, locus YLR342W, strain FKS1 (second series), active compounds read low 1 | S. cerevisiae deletion strains, locus YLR342W, strain FKS1, active compounds read low 1 | S. cerevisiae deletion strains, locus YLR357W, strain rsc2, active compounds read low 1.03 | S. cerevisiae deletion strains, locus YLR370C, strain arc18, active compounds read low 1.01 | S. cerevisiae deletion strains, locus YLR371W, strain rom2, active compounds read low 0.987 | S. cerevisiae deletion strains, locus YLR384C, strain iki3, active compounds read low 1.01 | S. cerevisiae deletion strains, locus YLR418C, strain cdc73, active compounds read low 0.994 | S. cerevisiae deletion strains, locus YML016C, strain PPZ1, active compounds read low 1.01 | S. cerevisiae deletion strains, locus YML032C, strain rad52, active compounds read low 0.997 | S. cerevisiae deletion strains, locus YML120C, strain ndi1, active compounds read low 1 | S. cerevisiae deletion strains, locus YML124C, strain tub3, active compounds read low 0.996 | S. cerevisiae deletion strains, locus YMR058W, strain fet3, active compounds read low 1.01 | S. cerevisiae deletion strains, locus YMR078C, strain ctf18, active compounds read low 0.988 | S. cerevisiae deletion strains, locus YMR125W, strain sto1, active compounds read low 1.02 | S. cerevisiae deletion strains, locus YMR129W, active compounds read low 1 | S. cerevisiae deletion strains, locus YMR205C, strain PFK2, active compounds read low 1.03 | S. cerevisiae deletion strains, locus YMR223W, strain ubp8, active compounds read low 0.993 | S. cerevisiae deletion strains, locus YMR231W, strain pep5, active compounds read low 1 | S. cerevisiae deletion strains, locus YMR263W, strain SAP30, active compounds read low 1.02 | S. cerevisiae deletion strains, locus YMR307W, strain GAS1, active compounds read low 1 | S. cerevisiae deletion strains, locus YNL067W, strain RPL9B, active compounds read low 1.01 | S. cerevisiae deletion strains, locus YNL071W, strain lat1, active compounds read low 1.01 | S. cerevisiae deletion strains, locus YNL183C, strain NPR1, active compounds read low 0.872 | S. cerevisiae deletion strains, locus YNL209W, strain ssb2, active compounds read low 1 | S. cerevisiae deletion strains, locus YNL233W, strain BNI4, active compounds read low 1.02 | S. cerevisiae deletion strains, locus YNL248C, strain rpa49, active compounds read low 0.971 | S. cerevisiae deletion strains, locus YNL250W, strain rad50, active compounds read low 0.983 | S. cerevisiae deletion strains, locus YNL271C, strain bni1, active compounds read low 0.981 | S. cerevisiae deletion strains, locus YNL298W, strain CLA4, active compounds read low 0.982 | S. cerevisiae deletion strains, locus YNL307C, strain MCK1, active compounds read low 0.986 | S. cerevisiae deletion strains, locus YNL322C, strain KRE1 (second series), active compounds read low 0.983 | S. cerevisiae deletion strains, locus YNR049C, strain mso1, active compounds read low 1 | S. cerevisiae deletion strains, locus YNR052C, strain pop2, active compounds read low 0.999 | S. cerevisiae deletion strains, locus YOL006C, strain TOP1, active compounds read low 1.03 | S. cerevisiae deletion strains, locus YOL012C, strain htz1 0.778 | S. cerevisiae deletion strains, locus YOL147C, strain pex11, active compounds read low 1 | S. cerevisiae deletion strains, locus YOR001W, strain rrp6, active compounds read low 0.976 | S. cerevisiae deletion strains, locus YOR061W, strain CKA2, active compounds read low 1.01 | S. cerevisiae deletion strains, locus YOR069W, strain VPS5, active compounds read low 1.01 | S. cerevisiae deletion strains, locus YOR070C, strain gyp1, active compounds read low 0.998 | S. cerevisiae deletion strains, locus YOR080W, strain dia2, active compounds read low 1.01 | S. cerevisiae deletion strains, locus YOR083W, strain WHI5, active compounds read low 0.969 | S. cerevisiae deletion strains, locus YOR106W, strain vam3, active compounds read low 0.983 | S. cerevisiae deletion strains, locus YOR136W, strain idh2, active compounds read low 0.994 | S. cerevisiae deletion strains, locus YOR144C, strain elg1, active compounds read low 0.991 | S. cerevisiae deletion strains, locus YOR184W, strain ser1, active compounds read low 1 | S. cerevisiae deletion strains, locus YOR231W, strain MKK1, active compounds read low 0.981 | S. cerevisiae deletion strains, locus YOR265W, strain rbl2, active compounds read low 0.997 | S. cerevisiae deletion strains, locus YOR270C, strain vph1, active compounds read low 1.01 | S. cerevisiae deletion strains, locus YOR290C, strain snf2, active compounds read low 0.983 | S. cerevisiae deletion strains, locus YOR316C, strain cot1, active compounds read low 0.99 | S. cerevisiae deletion strains, locus YPL051W, strain arl3, active compounds read low 0.991 | S. cerevisiae deletion strains, locus YPL055C, strain LGE1, active compounds read low 1.03 | S. cerevisiae deletion strains, locus YPL078C, strain atp4, active compounds read low 0.968 | S. cerevisiae deletion strains, locus YPL106C, strain sse1, active compounds read low 1.01 | S. cerevisiae deletion strains, locus YPL240C, strain hsp82, active compounds read low 1 | S. cerevisiae deletion strains, locus YPL241C, strain CIN2, active compounds read low 1.01 | S. cerevisiae deletion strains, locus YPL256C, strain CLN2, active compounds read low 0.948 | S. cerevisiae deletion strains, locus YPR119W, strain clb2, active compounds read low 0.993 | S. cerevisiae deletion strains, locus YPR141C, strain kar3, active compounds read low 0.98 | S. cerevisiae deletion strains, locus YPR163C, strain tif3, active compounds read low 0.989 | S. cerevisiae deletion strains, locus YPR167C, strain met16, active compounds read low 0.986 | S. cerevisiae deletion strains, strain wtn01, active compounds read low 1.02 | S. cerevisiae strains, strain wild type, active compounds read low 1.01
